Sampled rows, rich in hits. Any-hit rate of the full collection: about 4.3%.
NALP1 inh: NALP1 inhibition. 280,000 compounds, 0.61% hits. inhibition, % at 10 µM. AID 2071. S. cerevisiae NALP1/ASC/caspase-1 growth, X-gal OD620, 72 h; in the data active means inhibition mostly above about 24%, no sharp cut-off; inactive means mostly below about 32%
dFosB activator: activators of mouse delta FosB homodimer | activation, % at 25 µM | AID 493131 | purified delta FosB, TAMRA-CDK5 oligo fluorescence polarization; percent of positive-control signal above neutral wells | 340,000 compounds, 0.99% hits | P13346;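 active means mean activation above about 17%, with every replicate also reaching it, limit read from the data, passing the limit was not always enough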
Target sequence (P13346 whole entry, looked up): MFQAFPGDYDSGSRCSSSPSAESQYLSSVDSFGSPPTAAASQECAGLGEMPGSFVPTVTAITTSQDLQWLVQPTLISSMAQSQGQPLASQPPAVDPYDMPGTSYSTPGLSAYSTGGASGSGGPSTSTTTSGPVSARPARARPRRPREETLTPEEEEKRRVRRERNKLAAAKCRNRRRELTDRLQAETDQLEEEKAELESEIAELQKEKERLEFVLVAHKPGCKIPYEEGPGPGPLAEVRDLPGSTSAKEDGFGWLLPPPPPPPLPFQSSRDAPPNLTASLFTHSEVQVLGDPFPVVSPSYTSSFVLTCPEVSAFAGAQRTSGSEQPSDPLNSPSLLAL
UBC13 inh: human UBC13 polyubiquitination inhibition; P61088; UBC13 polyubiquitin chain formation, TR-FRET; inhibition, % at 20 µM; 330,000 compounds, 0.47% hits; AID 485273; in the data active means inhibition above about 45%, passing the limit was not always enough
GRIN3A LBD mod: NR3A (human) ligand-binding domain modulation. NR3A LBD differential scanning fluorimetry, Tm shift; 0% = protein alone, 100% = glycine-bound protein. Tm shift relative to glycine control, % at 25 µM. 340,000 compounds, 2.5% hits;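 active means melting temperature shift of at least 10% of the positive control shift, at one fixed dose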
CR mimetic SO: yeast age-related superoxide inhibition as caloric restriction mimetic; superoxide response (% of plate mean), % at 10 µM; 330,000 compounds, 0.18% hits; S. cerevisiae aged cells, superoxide DHE fluorescence; hits give low values;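 active means superoxide response under a set limit, about three screen SD below normal, cut at about 65% in these data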;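 further: yeast aged for seven days with compound at 30 °C before DHE staining; 100% = average MFI of all compound-treated wells on the plate with controls excluded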
Casp3 counter: inhibits human caspase-3 in UBC13 counter-screen; Recombinant caspase-3, Caspase-Glo 3/7 luminescence, 60 min; shares compounds with UBC13 inh; 1,400 compounds, 4% hits; AID 488856; inhibition, % at 20 µM;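 active means mean inhibition across replicates above about 26%, limit read from the data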;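 further: plate controls were DMSO with caspase-3 for no effect and DMSO wells lacking enzyme for full effect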
Target sequence (P42574 whole entry, looked up): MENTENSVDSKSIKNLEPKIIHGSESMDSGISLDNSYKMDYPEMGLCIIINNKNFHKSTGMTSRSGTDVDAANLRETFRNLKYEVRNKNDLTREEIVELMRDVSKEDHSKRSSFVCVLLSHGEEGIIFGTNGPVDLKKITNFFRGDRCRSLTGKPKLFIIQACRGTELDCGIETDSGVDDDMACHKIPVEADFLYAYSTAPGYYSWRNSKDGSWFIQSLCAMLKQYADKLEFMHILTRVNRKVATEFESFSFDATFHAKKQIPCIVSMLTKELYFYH
UBC13 conf: human UBC13 polyubiquitin inhibition, confirmed | shares compounds with UBC13 inh | UBC13 polyubiquitination, TR-FRET, biochemical | inhibition, % at 10 µM | 1,400 compounds, 68% hits | AID 488859; in the data active means inhibition above about 45%
* marks the source's active call; other numbers are inactive results; · = not tested or not shown.

SMILES | NALP1 inh | dFosB activator | UBC13 inh | GRIN3A LBD mod | CR mimetic SO | Casp3 counter | UBC13 conf
O=C(CCc1nnc2ccc(NCc3ccco3)nn12)N1CCN(c2ccc(F)cc2)CC1 | -1 | 2 | -7 | -1 | 94 | · | ·
O=C(c1ccccc1)N1N=C(C(F)(F)F)CC1(O)c1ccc(F)cc1 (configuration not stated) | 5 | -11 | -8 | -7 | 96 | · | ·
CNC(=O)c1ccsc1NC(=O)C1CCCN1S(=O)(=O)c1cccs1 (configuration not stated) | · | -8 | 46* | 0 | 93 | 8 | 79*
C#CCOCCOCCOCCNc1nc(N2CCN(C(=O)C([C@@H](C)O)n3cc([C@@H](N)CCCCN)nn3)CC2)nc(N2CCN(C(=O)[C@H](CCCN=C(N)N)n3cc(C(N)[C@@H](C)CC)nn3)CC2)n1 (some centres not stated) | · | 16 | 101* | 0 | 95 | 7 | 111*
CCC(C)(C)c1ccc(OCCCC[n+]2cccc(C)c2C)c(C(C)(C)CC)c1 | 29 | 13 | 82* | -14 | 65* | -3 | 100*
Cc1cc(-c2nnc(SCC(=O)Nc3ccc(C(F)(F)F)cc3)n2C)no1 | 10 | -3 | 1 | 2 | 113 | · | ·
O=C(NC(=S)Nc1ccc2nc[nH]c2c1)c1ccccc1 | -4 | -8 | -7 | 0 | 108 | · | ·
NC[C@@H]1O[C@H](C23CC4CC(CC(C4)C2)C3)Cc2c1ccc(O)c2O | -9 | -6 | 55* | -1 | 108 | -1 | 54*
C#CCOCCOCCOCCNc1nc(N2CCN(C(=O)[C@H]([C@@H](C)CC)n3cc(CCCN=C(N)N)nn3)CC2)nc(N2CCN(C(=O)[C@H](CCCCN)n3cc(CCCC)nn3)CC2)n1 | 12 | 3 | 71* | 0 | 103 | 0 | 47*
O=C(Cc1ccc(S(=O)(=O)N2CCOCC2)s1)N1CCN(S(=O)(=O)c2ccc(Cl)cc2)CC1 | · | -4 | -7 | 0 | 105 | · | ·
COc1ccc(/C=N/Nc2cc(C)nc3ccc(OC)cc23)c(OC)c1 | 13 | -114 | 102* | -1 | 104 | 4 | 122*
COc1ccc(C(=O)Nn2c(SCC(=O)NCc3ccccc3)nc3ccccc3c2=O)cc1 | 38* | 12 | 52* | -2 | 112 | 3 | 58*
C#CCOCCOCCOCCNc1nc(N2CCOCC2)nc(N2CCN(C(=O)CCCCCCCCCCNC(=O)[C@H]([C@@H](C)CC)n3cc(CCCCN=C(N)N)nn3)CC2)n1 | · | -2 | 77* | -3 | 98 | 1 | 70*
O=C(NC(=S)Nc1ccc(N2CCN(C(=O)c3ccccc3)CC2)cc1)c1cccs1 | -20 | 4 | 48* | 1 | 110 | 0 | 56*
CN(Cc1ccc(F)cc1)C(=O)c1cccc(S(=O)(=O)NCc2ccccc2)c1 | · | -12 | 4 | 0 | 81 | · | ·
Cc1cc(C(C)(C)CC(C)(C)C)ccc1OCCOCC[N+](C)(C)Cc1ccccc1 | · | -9 | 100* | -3 | 95 | -2 | 105*
Fc1cccc(-c2nnn3c2nc(Cl)c2ccccc23)c1 | -25 | -26 | · | -1 | · | · | ·
NCC12CC3CC(C1)CC(c1ccc(Cl)cc1)(C3)C2 | 9 | 5 | 57* | -4 | 111 | -4 | 76*
O=C(CCc1ccc(S(=O)(=O)N2CCOCC2)cc1)Nc1nc(COc2ccccc2)cs1 | 11 | -11 | -3 | -1 | 85 | · | ·
CC(C)(O)CN(C(=O)c1ccc([N+](=O)[O-])cc1)C1CCCC1 | · | 2 | · | 0 | · | · | ·
CCOC(=O)C1=C(COC(=O)c2cc(OC)c(OC)c(OC)c2)NC(=O)NC1C (configuration not stated) | · | 5 | 62* | 2 | 98 | 1 | 84*
CCCc1nnc(NC(=O)c2nc(S(=O)(=O)Cc3ccc(C)cc3)ncc2Cl)s1 | 5 | -3 | 59* | 1 | 78 | 0 | 54*
COc1ccc(N2CCN(C(=O)c3ccc(CS(=O)Cc4ccc(Cl)cc4)o3)CC2)cc1 (configuration not stated) | 18 | -9 | -2 | 1 | 81 | · | ·
O=C(Nc1ccccc1)NC1CCS(=O)(=O)C1 (configuration not stated) | -11 | 5 | 0 | 1 | 93 | · | ·
CC[C@@H](C)[C@@H]1CN([C@@H](C)CN2CCC[C@H]2CN2C(N)=NC[C@H]2CC(C)C)C(=N)N1CCc1ccc(Cl)c(Cl)c1 | · | -9 | 69* | -1 | 115 | 0 | 70*
SMILES | NALP1 inh | dFosB activator | UBC13 inh | GRIN3A LBD mod | CR mimetic SO | Casp3 counter | UBC13 conf
Cc1ccc(NC2=CC(=O)CC(c3ccc(Cl)cc3)C2)cc1 (configuration not stated) | 18 | 3 | 4 | 1 | 98 | · | ·
Cc1ccc(C(=O)NCC(=O)OCc2cccc(Br)c2)cc1 | · | -4 | 5 | 2 | 92 | · | ·
FC(F)(F)c1cc(CCN2CCNC[C@@H]2CC2CCCCC2)cc(C(F)(F)F)c1 | · | 13 | 87* | 4 | 100 | -1 | 97*
CCOc1ccccc1NC(=O)C(OC(=O)c1ccc(O)cc1)c1ccccc1 (configuration not stated) | 16 | -16 | 78* | 26* | 98 | -2 | 89*
CCOc1nc(OCC)c2cnn(C)c2n1 | 8 | -4 | 1 | 1 | 79 | · | ·
O=C(NCc1nnnn1-c1ccc(F)c(F)c1)c1ccc2c(c1)OCO2 | · | -5 | 4 | -1 | 99 | · | ·
CC/C(=C(\c1ccc(O)cc1)c1ccc(OCCN(C)C)cc1)c1ccccc1 | 26 | -6 | 79* | -1 | 100 | -5 | 55*
N#CC(Sc1ccccn1)c1ccc(Cl)cc1 (configuration not stated) | 26 | -2 | 3 | -1 | 106 | · | ·
CC(=O)c1cccc(N(C(=O)CS(=O)CC(=O)Nc2ccc(F)cc2)C(C(=O)NC2CCCCC2)c2ccc(C)o2)c1 (configuration not stated) | · | -2 | 8 | 4 | 98 | · | ·
COC(=O)C1=C(C)N(Cc2ccccc2)C(=NCc2cc(OC)c(OC)c(OC)c2)N[C@H]1CCc1ccccc1 | · | 12 | 47* | -2 | 87 | 4 | 39
COc1ccc2sc(-c3ccccc3OC)c(C#Cc3cncn3C)c2c1 | · | -11 | 51* | -14 | 102 | 0 | 38
Cc1ccc(-c2ccc(/C=N/n3cnnc3)o2)cc1Cl | 10 | -12 | -10 | -28 | 102 | · | ·
O=C(N/N=C/c1cccc(F)c1)NC1CCCCC1 | 27 | -6 | -7 | 1 | 107 | · | ·
CC(=O)Nc1ccc(S(=O)(=O)N2CCN(CC(O)COc3ccc4ccccc4c3)CC2)cc1 (configuration not stated) | 2 | -19 | 47* | -2 | 90 | 0 | 49*
O=C(NCCCN1CCCC1)c1ccc2c(c1)N(Cc1ccccc1)CCS2 | 6 | -7 | 55* | -1 | 92 | -2 | 69*
NCCCC[C@@H]1NC(=O)c2cc([N+](=O)[O-])cc(F)c2NCCCC[C@@H](C(N)=O)NC(=O)[C@H](CCC(N)=O)NC1=O | 24 | 15 | 74* | 2 | 114 | 1 | 56*
